Test results from PubChem BioAssay.
Some of the results follow. Values without a mark were called inactive. Active and inactive are the calls of the source.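 The calls were made as follows, unless noted: active = inhibition above the control-well mean plus 3 SD of those wells (cut at about 22% in these data); inactive = the rest.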

test system: not listed separately; assay: blockers of isoproterenol-driven CNG channel signal – cell-based, HEK293-CNG parental, membrane potential fluorescence, counter-screen for NPY-Y2 potentiator project (AID 1703); details: isoproterenol cAMP, at 3.6 µM, hits give high values;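 also: 0% = DMSO with isoproterenol and 100% = DMSO without isoproterenol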

Row | Compound | inhibition
1 | O=C(Nc1sc2c(c1-c1nc3ccccc3[nH]1)CCCC2)C1CC1 | 19.9%
2 | O=C1NC(c2ccc(-c3ccccc3[N+](=O)[O-])o2)C(C(=O)c2ccc(Cl)cc2)C(O)(C(F)(F)F)N1 (configuration not stated) | 31.2% (active)
3 | O=C(NCc1ccccc1)c1ccc(S(=O)(=O)Nc2cccc(C(F)(F)F)c2)cc1 | 16.6%
4 | CN(C)c1ccc(CNC2C3CC4CC(C3)CC2C4)cc1 (configuration not stated) | 5.13%
5 | COc1ccc2nc(NC(=O)NC3CCCCC3)sc2c1 | 56.1% (active)
6 | N/C(=N\S(=O)(=O)c1cc(C(F)(F)F)cc(C(F)(F)F)c1)c1cccs1 | 25.6% (active)
7 | CC(Nc1ccccc1)c1cccnc1 (configuration not stated) | 2.7%
8 | COc1cc(NC(=O)c2ccccc2NS(=O)(=O)c2ccc(Cl)s2)cc(OC)c1 | -9.95%
9 | CC(=O)c1ccc2c(c1)OCCOCCOc1ccc(C(C)=O)cc1OCCOCCO2 | 22.4% (active)
10 | CN(Cc1ccccc1)C(=O)CCNC(=O)Cn1cnc2ccccc2c1=O | 11.2%
11 | Cc1ccc(CCNC(=O)C2CCN(S(=O)(=O)N3CCCC3)CC2)cc1 | -4.94%

biological target: Neuropeptide Y receptor type 2 (Homo sapiens) (UniProt P49146); assay: agonism at human Y2 receptor without NPY – cell-based, fluorescence, counter-screen for NPY-Y2 potentiator project (AID 1710;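 active = activation above the mean of solvent-only control wells plus 3 SD, cut at about 10% in these data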;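 also: cells stimulated by isoproterenol with no NPY added so direct agonism is tested; 0% = DMSO with isoproterenol alone and 100% = NPY at EC100 plus isoproterenol; agonism lowers probe fluorescence through less cAMP and CNG channel opening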); details: HEK293 Y2/CNGC cells, membrane potential fluorescence, agonist mode; at 3.6 µM; hits give high values
Sequence (P49146 whole entry, looked up): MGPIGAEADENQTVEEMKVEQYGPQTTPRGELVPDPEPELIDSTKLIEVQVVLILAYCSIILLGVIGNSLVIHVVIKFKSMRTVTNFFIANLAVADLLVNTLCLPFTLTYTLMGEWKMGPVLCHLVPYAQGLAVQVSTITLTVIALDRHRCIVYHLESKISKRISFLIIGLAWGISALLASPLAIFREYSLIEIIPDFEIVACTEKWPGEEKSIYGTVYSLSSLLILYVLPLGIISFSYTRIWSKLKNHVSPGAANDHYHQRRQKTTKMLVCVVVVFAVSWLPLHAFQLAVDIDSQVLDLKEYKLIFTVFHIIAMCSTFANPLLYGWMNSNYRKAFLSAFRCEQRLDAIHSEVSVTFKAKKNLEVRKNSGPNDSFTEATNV

Row | Compound | activation
12 | O=C(Nc1sc2c(c1-c1nc3ccccc3[nH]1)CCCC2)C1CC1 | 24.5% (active)
13 | O=C1NC(c2ccc(-c3ccccc3[N+](=O)[O-])o2)C(C(=O)c2ccc(Cl)cc2)C(O)(C(F)(F)F)N1 (configuration not stated) | 32.6% (active)
14 | O=C(NCc1ccccc1)c1ccc(S(=O)(=O)Nc2cccc(C(F)(F)F)c2)cc1 | 19.8% (active)
15 | CN(C)c1ccc(CNC2C3CC4CC(C3)CC2C4)cc1 (configuration not stated) | -2.65%
16 | COc1ccc2nc(NC(=O)NC3CCCCC3)sc2c1 | 53.9% (active)
17 | N/C(=N\S(=O)(=O)c1cc(C(F)(F)F)cc(C(F)(F)F)c1)c1cccs1 | 23.1% (active)
18 | CC(Nc1ccccc1)c1cccnc1 (configuration not stated) | 17.8% (active)
19 | COc1cc(NC(=O)c2ccccc2NS(=O)(=O)c2ccc(Cl)s2)cc(OC)c1 | -3.82%
20 | CC(=O)c1ccc2c(c1)OCCOCCOc1ccc(C(C)=O)cc1OCCOCCO2 | 26.6% (active)
21 | CN(Cc1ccccc1)C(=O)CCNC(=O)Cn1cnc2ccccc2c1=O | 18.3% (active)
22 | Cc1ccc(CCNC(=O)C2CCN(S(=O)(=O)N3CCCC3)CC2)cc1 | -8.83%
